Experimental data from PubChem BioAssay (NCATS).
Records with an inconclusive call do not appear. Active and inactive are the calls of the source. Unless noted, calls come from the whole dose curve; as a rule, active = well fitted curve in either direction with a large enough effect (not every such curve was filed as active); inconclusive = small, poorly fitted or top-dose-only effect, or another doubt; inactive = flat fitted curve, though single readings scatter.

Experiments:
[1] = biological target: Lysosomal acid glucosylceramidase (Homo sapiens) (UniProt P04062); experiment: Glucocerebrosidase-p2 (AID 348; in the data active = potency below about 10 µM; note: potency is the fitted concentration of half-maximal effect); details: purified GBA, blue fluorogenic substrate, 40 min
Sequence of Lysosomal acid glucosylceramidase (Homo sapiens) (P04062 whole entry, looked up): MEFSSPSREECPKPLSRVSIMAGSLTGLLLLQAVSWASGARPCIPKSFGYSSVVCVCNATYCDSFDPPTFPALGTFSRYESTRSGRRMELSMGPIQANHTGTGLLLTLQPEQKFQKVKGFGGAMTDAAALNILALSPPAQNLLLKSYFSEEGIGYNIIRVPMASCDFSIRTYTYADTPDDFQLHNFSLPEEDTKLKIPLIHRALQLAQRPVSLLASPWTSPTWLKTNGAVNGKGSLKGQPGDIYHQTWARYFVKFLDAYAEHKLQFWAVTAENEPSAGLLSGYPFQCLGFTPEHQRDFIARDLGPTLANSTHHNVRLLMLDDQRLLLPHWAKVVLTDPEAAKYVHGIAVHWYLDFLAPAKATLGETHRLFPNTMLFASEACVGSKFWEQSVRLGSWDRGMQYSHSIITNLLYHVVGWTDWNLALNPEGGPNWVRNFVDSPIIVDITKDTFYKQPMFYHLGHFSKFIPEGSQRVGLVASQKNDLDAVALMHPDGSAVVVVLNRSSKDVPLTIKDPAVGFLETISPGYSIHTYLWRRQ
Procedure, shortened: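 Normal human glucocerebrosidase (0.2 nM) with blue fluorogenic substrate (80 uM final) in citrate/phosphate pH 5.9 with 10mM sodium taurocholate, 0.01% tween-20; 40 min RT, NaOH/glycine stop; fluorescence Ex 365/Em 440; AC50 from a titration from 0.6 nM upwards.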

[2] = AP1 Signaling Pathway (AID 357); details: ME-180 AP-1-bla reporter, EGF-induced, beta-lactamase ratio, 5 h; at 7.69 µM (top of the series) unless noted;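 note: ME-180 reporter cells stimulated with EGF at its EC50 level; % is set by controls: 0 for no effect and ±100 for the full control effect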
Procedure, shortened: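 In this screen, ME-180 cells in Opti-MEM with 0.5% dialyzed FBS received EC50 EGF and compound titrations for 5 h. AP-1 reporter beta-lactamase was detected via CCF4 ratio, giving AC50 for positive and negative modulators.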

[3] = biological target: Cytochrome P450 1A2 (Homo sapiens) (UniProt P05177); experiment: p450-cyp1a2 (AID 410; calls by dose curve; note: potency is the fitted concentration of half-maximal effect;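 for activity change, negative = inhibition: -100% = full effect of reference inhibitor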); details: recombinant CYP1A2, luciferin-ME demethylation, luminescence; series mostly up to 11.4 µM
Sequence of Cytochrome P450 1A2 (Homo sapiens) (P05177 whole entry, looked up): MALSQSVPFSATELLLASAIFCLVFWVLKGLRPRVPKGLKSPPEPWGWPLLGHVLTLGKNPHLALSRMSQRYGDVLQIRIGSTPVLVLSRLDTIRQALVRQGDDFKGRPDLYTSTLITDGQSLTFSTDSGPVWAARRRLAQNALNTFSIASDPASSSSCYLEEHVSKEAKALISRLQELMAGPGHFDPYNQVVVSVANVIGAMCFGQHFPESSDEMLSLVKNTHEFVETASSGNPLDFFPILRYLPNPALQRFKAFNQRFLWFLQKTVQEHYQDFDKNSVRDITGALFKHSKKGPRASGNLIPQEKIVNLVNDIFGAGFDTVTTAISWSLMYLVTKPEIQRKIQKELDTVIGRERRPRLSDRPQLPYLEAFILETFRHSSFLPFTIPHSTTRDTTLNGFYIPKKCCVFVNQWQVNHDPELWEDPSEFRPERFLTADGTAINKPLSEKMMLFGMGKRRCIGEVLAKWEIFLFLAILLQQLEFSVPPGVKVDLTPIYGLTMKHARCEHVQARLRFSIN
Procedure, shortened: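 Read-out is luminescence from luciferin produced by CYP1A2 demethylation of Luciferin-ME (100uM, at Km). Detection reagent stopped the 60 min NADPH-dependent reaction; signals were normalized to 57 uM furafylline.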

[4] = NFAT Signaling Pathway (AID 444); details: Jurkat NFAT-bla M1, carbachol, beta-lactamase ratio, 5 h; at 7.69 µM (top of the series) unless noted;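 note: carbachol stimulus at about its EC50 of 1 µM final; % is set by controls: 0 for no effect and ±100 for the full control effect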
Procedure, shortened: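 Read-out: CCF4 FRET ratio (460 nm/530 nm) after 1 h RT dye loading, used for %activity and AC50 from titration series. Cells: Jurkat NFAT-β-lactamase/M1 line, treated with compound plus 1 uM carbachol for 5 h, 37 °C.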

[5] = Stat Signaling Pathway (AID 446); details: ME-180 (cervical carcinoma) SIE beta-lactamase reporter, IL-6 stimulated, 5 h; at 7.69 µM (top of the series) unless noted;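 note: ME-180 cervical cancer cells given 40 pM IL-6 alongside compound; SIE-controlled beta-lactamase reporter measured as 460/530 nm FRET emission ratio; % is set by controls: 0 for no effect and ±100 for the full control effect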
Procedure, shortened: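 Compound effects on IL-6-induced STAT reporter activity were measured in ME-180 cells. After overnight culture, cells were co-treated with 40 pM IL-6 for 5 hrs before beta-lactamase substrate loading at room temperature.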

[6] = biological target: Glucocorticoid receptor (Homo sapiens) (UniProt P04150); experiment: GR-GFP Redistribution (AID 450;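 active = compounds whose dose series gives a full or clear partial fitted curve of increased nuclear translocation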; note: potency is the fitted concentration of half-maximal effect); details: U2OS GR-GFP nuclear translocation, laser cytometry, 2 h
Sequence of Glucocorticoid receptor (Homo sapiens) (P04150 whole entry, looked up, the tested form may be a part): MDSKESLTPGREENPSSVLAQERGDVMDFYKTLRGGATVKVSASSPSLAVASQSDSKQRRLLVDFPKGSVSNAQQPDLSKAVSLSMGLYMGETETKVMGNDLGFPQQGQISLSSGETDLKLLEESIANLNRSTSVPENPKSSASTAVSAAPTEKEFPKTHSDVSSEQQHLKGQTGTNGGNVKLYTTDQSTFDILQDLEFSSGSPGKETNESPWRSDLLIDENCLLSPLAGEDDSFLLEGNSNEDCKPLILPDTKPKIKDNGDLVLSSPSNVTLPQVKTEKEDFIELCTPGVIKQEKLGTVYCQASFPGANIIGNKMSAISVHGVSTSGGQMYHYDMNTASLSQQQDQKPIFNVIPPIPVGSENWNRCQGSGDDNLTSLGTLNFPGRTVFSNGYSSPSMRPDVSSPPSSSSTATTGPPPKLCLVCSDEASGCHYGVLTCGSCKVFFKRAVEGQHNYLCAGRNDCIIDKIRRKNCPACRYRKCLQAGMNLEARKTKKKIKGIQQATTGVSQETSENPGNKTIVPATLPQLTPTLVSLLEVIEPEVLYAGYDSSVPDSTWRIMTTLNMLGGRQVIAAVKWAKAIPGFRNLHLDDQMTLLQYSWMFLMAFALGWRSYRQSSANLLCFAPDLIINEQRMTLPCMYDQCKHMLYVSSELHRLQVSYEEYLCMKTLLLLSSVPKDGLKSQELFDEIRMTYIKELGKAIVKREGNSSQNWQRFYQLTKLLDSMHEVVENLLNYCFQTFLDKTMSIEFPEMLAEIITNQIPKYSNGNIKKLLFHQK

[7] = biological target: Glucocorticoid receptor (Homo sapiens) (UniProt P04150); experiment: GR-EFC Redistribution (AID 451; calls by dose curve; note: potency is the fitted concentration of half-maximal effect); details: CHO-K1 GR-EFC translocation, beta-gal luminescence, 2 h
Procedure, shortened: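 Translocation of GR-ED fusion to nuclear EA restores b-gal, read by luminescence after 1 h room-temperature detection. Engineered CHO-K1 biosensor cells, 1,000/well, exposed 2 h at 37 C to titrations up to 46 uM final.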

[8] = biological target: Mitogen-activated protein kinase 10 (Mus musculus) (UniProt Q61831); experiment: JNK3 AlphaScreen Assay (AID 530); details: JNK3 lysate, c-Jun phosphorylation; series mostly up to 57.1 µM;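 note: kinase came from lysate of stimulated human HepG2 cells; signal reports phosphorylation of biotinylated GST-cJun 1-79 at Ser73 with 10 µM ATP; % is set by controls: 0 for no effect and ±100 for the full control effect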
Procedure, shortened: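 Kinase buffer: 20 mM Tris-HCl pH 7.6, 10 mM MgCl2, 1 mM DTT, 0.1 mM Na3VO4, 0.01% Tween-20; ATP 10 uM. Substrate biotin-GST-cJun(1-79), enzyme from activated HepG2 lysates. Detection by Ser73 phospho-antibody AlphaScreen.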

[9] = test system: HIV-1 nucleocapsid protein NCp7 (binding to TG oligonucleotide); experiment: HIV Nucleocapsid (AID 346; call rule not given here;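 note: potency is the fitted concentration of half-maximal effect; potency is for inhibitors that block NC binding and lower polarization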); details: HIV-1 NC / fluorescein-TGTGTGTG probe, fluorescence polarization
Procedure, shortened: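 Fluorescence polarization readout: labelled TG4xF oligo (10 nM) with 100 nM nucleocapsid protein, high-salt (250mM NaCl) Hepes pH 7.5 buffer containing zinc and fresh reducing agents. Compounds added by pin tool; incubation 1 hr, room temperature.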

[10] = biological target: 3',5'-cyclic-AMP phosphodiesterase 4B (Homo sapiens) (UniProt Q07343); experiment: qHTS Assay for Inhibitors of PDE-IV (AID 607; active = well fitted activation curve with a large enough effect in the main read-out, with a control signal flat, not every such curve was filed as active; note: % of control where 0% means no effect); details: HEK293 ACTOne CNG channel cells, membrane potential fluorescence; series mostly up to 22.9 µM
Sequence of 3',5'-cyclic-AMP phosphodiesterase 4B (Homo sapiens) (Q07343 whole entry, looked up): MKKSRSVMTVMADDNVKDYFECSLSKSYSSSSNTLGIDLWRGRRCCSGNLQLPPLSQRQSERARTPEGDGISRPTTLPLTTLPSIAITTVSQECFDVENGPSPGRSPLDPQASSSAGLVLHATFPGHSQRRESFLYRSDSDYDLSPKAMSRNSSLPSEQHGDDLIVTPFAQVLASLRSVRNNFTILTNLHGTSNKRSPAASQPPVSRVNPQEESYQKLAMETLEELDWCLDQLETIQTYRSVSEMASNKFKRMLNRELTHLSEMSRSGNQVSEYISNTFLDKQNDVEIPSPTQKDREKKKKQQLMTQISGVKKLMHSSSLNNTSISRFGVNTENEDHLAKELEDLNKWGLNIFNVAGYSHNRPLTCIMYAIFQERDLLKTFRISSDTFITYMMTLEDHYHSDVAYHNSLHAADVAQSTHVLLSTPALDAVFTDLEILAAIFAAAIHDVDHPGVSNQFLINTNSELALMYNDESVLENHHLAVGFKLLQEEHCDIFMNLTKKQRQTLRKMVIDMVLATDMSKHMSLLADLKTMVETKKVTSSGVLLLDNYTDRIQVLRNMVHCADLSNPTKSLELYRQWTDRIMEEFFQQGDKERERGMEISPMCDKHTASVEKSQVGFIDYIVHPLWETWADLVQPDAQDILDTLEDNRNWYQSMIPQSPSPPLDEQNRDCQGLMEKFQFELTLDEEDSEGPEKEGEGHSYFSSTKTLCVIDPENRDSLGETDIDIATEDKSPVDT
Procedure, shortened: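 ACTOne HEK293 cells carry a modified cAMP-gated CNG channel and express endogenous PDE4; plated 1000 cells/well, compounds up to 22.9 uM final. Membrane-potential dye fluorescence (ex 535/em 590) was read; parental cells received 10 uM forskolin + 100 uM RO 20-1724.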

[11] = biological target: Cytochrome P450 3A4 (Homo sapiens) (UniProt P08684); experiment: qHTS Assay for Activators of Cytochrome P450 3A4 (AID 885; active = well fitted curve in the direction sought with a large enough effect; an effect the other way counts as inactive or inconclusive; note: nearly all actives have a fitted effect of over 65% in size); details: recombinant CYP3A4, Luciferin-PPXE luminescence, 60 min; series mostly up to 57.1 µM
Sequence of Cytochrome P450 3A4 (Homo sapiens) (P08684 whole entry, looked up): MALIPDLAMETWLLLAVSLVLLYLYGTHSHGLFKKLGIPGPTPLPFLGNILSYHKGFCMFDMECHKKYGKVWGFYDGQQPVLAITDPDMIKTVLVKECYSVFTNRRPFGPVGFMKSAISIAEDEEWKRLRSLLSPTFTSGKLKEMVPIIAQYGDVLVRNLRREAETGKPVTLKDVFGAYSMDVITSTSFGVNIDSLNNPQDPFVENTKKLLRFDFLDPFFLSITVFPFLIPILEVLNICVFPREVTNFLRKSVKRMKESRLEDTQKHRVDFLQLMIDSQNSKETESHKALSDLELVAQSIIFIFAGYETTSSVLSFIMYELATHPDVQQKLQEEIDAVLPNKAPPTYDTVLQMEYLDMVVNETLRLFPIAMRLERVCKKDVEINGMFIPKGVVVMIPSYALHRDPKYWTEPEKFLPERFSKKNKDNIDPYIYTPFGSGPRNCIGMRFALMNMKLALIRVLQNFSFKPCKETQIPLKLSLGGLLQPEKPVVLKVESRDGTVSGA
Procedure, shortened: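 CYP3A4 activity: Luciferin-PPXE O-dealkylation, 25uM substrate, 200mM KPO4, RT throughout. Read-out is luciferase luminescence; higher values reflect activation.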

[12] = biological target: Cytochrome P450 2D6 (Homo sapiens) (UniProt P10635); experiment: qHTS Assay for Inhibitors and Substrates of Cytochrome P450 2D6 (AID 891; active = well fitted curve in the direction sought with a large enough effect; an effect the other way counts as inactive or inconclusive; note: potency is the fitted concentration of half-maximal effect; nearly all actives have a fitted effect of over 60% in size); details: recombinant CYP2D6, luciferin-ME EGE luminescence; series mostly up to 11.4 µM
Sequence of Cytochrome P450 2D6 (Homo sapiens) (P10635 whole entry, looked up): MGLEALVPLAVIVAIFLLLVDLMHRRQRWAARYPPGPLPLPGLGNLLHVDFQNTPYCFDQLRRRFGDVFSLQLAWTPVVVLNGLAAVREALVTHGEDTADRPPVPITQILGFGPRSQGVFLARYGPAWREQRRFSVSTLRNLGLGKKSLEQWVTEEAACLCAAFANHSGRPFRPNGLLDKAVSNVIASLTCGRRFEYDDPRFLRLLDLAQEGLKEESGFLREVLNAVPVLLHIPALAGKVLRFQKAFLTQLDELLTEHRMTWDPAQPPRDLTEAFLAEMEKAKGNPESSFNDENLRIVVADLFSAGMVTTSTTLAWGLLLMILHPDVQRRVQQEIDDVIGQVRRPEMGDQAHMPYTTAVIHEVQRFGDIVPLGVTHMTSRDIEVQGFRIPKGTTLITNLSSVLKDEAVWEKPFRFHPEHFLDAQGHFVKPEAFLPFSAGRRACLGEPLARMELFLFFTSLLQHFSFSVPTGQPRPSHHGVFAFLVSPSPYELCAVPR
Procedure, shortened: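 Luminescent read-out of luciferin formed by 5 nM human CYP2D6 demethylating 30 uM Luciferin-ME EGE (Km level) over 60 min at room temperature after NADPH regeneration addition. Data normalized to full inhibition by 1.43 uM quinidine.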

Cc1cc[c]([Sb]2[O][C@H]([C@H](O)[C@H](O)C(=O)O)[C@@H](CO)[O]2)cc1
inactive: Potency [1] > 11.4 µM | activity change, negative = inhibition [2] 0.9% | Potency [3] | activity change, negative = inhibition [4] -5.69% | activity, negative = inhibition [5] 4.3% | Potency [6] > 46 µM | Potency [7] > 9.22 µM | activity change, negative = inhibition [8] 0.865% [at 11.4 µM]

O=C(Nc1cccc(F)c1)N1CC2(CCN(S(=O)(=O)c3ccccc3)CC2)C1
inactive: Potency [9] > 20 µM

CC(C)CN1CCCC2(CCN(C(=O)c3ccco3)CC2)C1
inactive: Potency [9] > 20 µM

O=C(Nc1ccccc1)N1CCCC2(CCN(C(=O)c3ccco3)CC2)C1
inactive: Potency [9] > 20 µM

COCCn1c(=O)c(-c2ccccc2)nc2cncnc21
inactive: Potency [9] > 20 µM

N#CCCCC[N+]12CN3CN(CN(C3)C1)C2
inactive: Potency [1] > 11.4 µM | activity change, negative = inhibition [2] 12.8% | activity change, negative = inhibition [3] 15% [at 2.29 µM] | activity change, negative = inhibition [4] 5.06% | activity, negative = inhibition [5] -17.9% | Potency [6] > 46 µM | Potency [7] > 9.22 µM | activity change, negative = inhibition [8] 0.429% [at 11.4 µM] | outcome [10]

C[C@@H]1O[C@H](OC2[C@@H](O)[C@H](O)C(O)[C@H](O)[C@H]2O)[C@@H](N)C[C@@H]1N=C(N)C(=O)O (some centres not stated)
inactive: Potency [1] > 11.4 µM | activity change, negative = inhibition [2] -0.614% | activity change, negative = inhibition [3] 1.2% [at 2.29 µM] | activity change, negative = inhibition [4] 8.22% | activity, negative = inhibition [5] 8.32% | Potency [6] > 46 µM | Potency [7] > 9.22 µM | activity change, negative = inhibition [8] 1.04% [at 11.4 µM]

CC(C)CC(=O)C[C@H](O)C(Cl)(Cl)Cl
inactive: Potency [1] > 11.4 µM | activity change, negative = inhibition [2] 3.65% | Potency [3] | activity change, negative = inhibition [4] -9% | activity, negative = inhibition [5] -1.91% | Potency [6] > 46 µM | Potency [7] > 9.22 µM | activity change, negative = inhibition [8] 5.57% [at 11.4 µM]

COc1ncc2nc(-c3cccs3)c(=O)n(CCC#N)c2n1
inactive: Potency [9] > 20 µM

N[C@@H](CSC1c2ccccc2-c2ccccc21)C(=O)O
active: Potency [3] 2.51 µM
inactive: Potency [1] > 11.4 µM | activity change, negative = inhibition [2] 0.63% | activity change, negative = inhibition [4] -6.99% | activity, negative = inhibition [5] 3% | Potency [6] > 46 µM | Potency [7] > 9.22 µM | activity change, negative = inhibition [8] -0.997% [at 11.4 µM]

O=C(Oc1ccccc1)N1CCC[C@@]2(CCN(Cc3nccs3)C2)C1
inactive: Potency [9] > 20 µM | Potency [1] > 11.4 µM | activity change, negative = inhibition [2] -15.6% | activity change, negative = inhibition [4] -0.597% | activity, negative = inhibition [5] -14.8% | Potency [7] > 46 µM | Potency [8] | outcome [10]

CN(C)CCCc1cccnc1
inactive: Potency [1] > 11.4 µM | activity change, negative = inhibition [2] 3.48% | activity change, negative = inhibition [3] -10.2% [at 2.29 µM] | activity change, negative = inhibition [4] 16.7% | activity, negative = inhibition [5] -4.3% | Potency [6] > 46 µM | Potency [7] > 9.22 µM | activity change, negative = inhibition [8] 3.96% [at 11.4 µM] | outcome [10]

CN(C)CCCc1c[nH]c2ccccc12
inactive: Potency [1] > 11.4 µM | activity change, negative = inhibition [2] -7.94% | Potency [3] | activity change, negative = inhibition [4] -13% | activity, negative = inhibition [5] 1.91% | Potency [6] > 46 µM | Potency [7] > 9.22 µM | activity change, negative = inhibition [8] 3.98% [at 11.4 µM]

COc1ccccc1CN1CCCC2(CCN(C(=O)Oc3ccccc3)CC2)C1
inactive: Potency [9] > 20 µM | Potency [1] > 11.4 µM | activity change, negative = inhibition [2] 3.33% | Potency [3] | activity, negative = inhibition [5] 1.52% | Potency [7] > 46 µM | Potency [8] | outcome [10] | Potency [11]
active: Potency [12] 3.98 µM

COC(=O)N1CCC2(CC1)CCN(c1ccccn1)CC2
inactive: Potency [9] > 20 µM

CN(C)C(=O)c1ccc(-c2cncnc2NCc2cccs2)cc1
inactive: Potency [9] > 20 µM

O=C1N[C@@]2(CN3CCC2CC3)C(=O)N1CN(Cc1ccccc1)c1ccccc1
inactive: Potency [1] > 11.4 µM | activity change, negative = inhibition [2] -6.81% | activity change, negative = inhibition [4] 6.45% | activity, negative = inhibition [5] -6.68% | Potency [6] > 46 µM | Potency [7] > 9.22 µM | activity change, negative = inhibition [8] 4.81% [at 11.4 µM]
active: Potency [3] 0.398 µM

Cc1ccccc1-c1ccc2ncnc(N3CCNCC3)c2c1
inactive: Potency [9] > 20 µM

COc1ccccc1-c1cncnc1NCc1ccccc1
inactive: Potency [9] > 20 µM

CC(=O)N1CCC2(CC1)CCN(c1ccccc1)CC2
inactive: Potency [9] > 20 µM

N#Cc1cccc(NC(=O)N2CCCC3(CCN(C(=O)Oc4ccccc4)CC3)C2)c1
active: Potency [3] 15.8 µM
inactive: Potency [9] > 20 µM | Potency [1] > 11.4 µM | activity change, negative = inhibition [2] -22.4% | activity, negative = inhibition [5] -12.1% | Potency [7] > 46 µM | Potency [8] | Potency [11]

c1csc(CN2CCCC3(CCNCC3)C2)n1
inactive: Potency [9] > 20 µM | Potency [1] > 11.4 µM | activity change, negative = inhibition [2] 10.8% | Potency [3] | activity change, negative = inhibition [4] -10.2% | activity, negative = inhibition [5] -5.01% | Potency [7] > 46 µM | Potency [8] | outcome [10]

CN(C)c1ncc2nc(-c3ccc(F)cc3)c(=O)n(Cc3cccs3)c2n1
inactive: Potency [9] > 20 µM | Potency [11]

O=C(O)[C@H]1[O][Sb][O][C@@H](C(=O)O)C1O (some centres not stated)
inactive: Potency [1] > 11.4 µM | activity change, negative = inhibition [2] 1.25% | activity change, negative = inhibition [3] -15% [at 2.29 µM] | activity change, negative = inhibition [4] 8.28% | activity, negative = inhibition [5] 6.32% | Potency [6] > 46 µM | Potency [7] > 9.22 µM | activity change, negative = inhibition [8] -2.33% [at 11.4 µM]

CC1=C2C(=O)[C@@H]3[C@@H](CC=C4C[C@@H](O)CC[C@@]43C)[C@H]2CC[C@@]12O[C@H]1C[C@H](C)CN[C@H]1[C@@H]2C
inactive: Potency [1] > 11.4 µM | activity change, negative = inhibition [2] 1.78% | Potency [3] | activity change, negative = inhibition [4] 3.5% | activity, negative = inhibition [5] 0.17% | Potency [6] > 46 µM | Potency [7] > 9.22 µM | activity change, negative = inhibition [8] 0.541% [at 11.4 µM]

C1C[C@@H]2CN(CCCN3CCOCC3)[C@@H](C1)O2
inactive: Potency [1] > 11.4 µM | activity change, negative = inhibition [2] -6.14% | Potency [3] | activity change, negative = inhibition [4] 9.72% | activity, negative = inhibition [5] 11.7% | Potency [6] > 46 µM | Potency [7] > 9.22 µM | activity change, negative = inhibition [8] 4.78% [at 11.4 µM] | outcome [10]

O=C(O)C(C(=O)O)P(=S)(S)c1ccccc1 (configuration not stated)
inactive: Potency [1] > 11.4 µM | activity change, negative = inhibition [2] 3.83% | Potency [3] | activity change, negative = inhibition [4] 11.1% | activity, negative = inhibition [5] 2.85% | Potency [6] > 46 µM | Potency [7] > 9.22 µM | activity change, negative = inhibition [8] 2.73% [at 11.4 µM] | outcome [10]
